Screening results as filed in PubChem.
Compounds with a hit are over-represented: about 11% of the library has one in this group of screens.
Tau FP inhib: tau fibrillization inhibition (FP); K18 P301L tau heparin fibrillization, Alexa594 FP, 6 h; Potency, µM (highest dose often 57.7 µM), for inactives: at the top dose activity, negative = inhibition, actives largely listed as inhibitors; 0.39% of 280,000 active; note: potency is the fitted concentration of half-maximal effect; nearly all actives have a fitted effect of over 55% in size
Target sequence (P10636 561-689 P618L limits assumed): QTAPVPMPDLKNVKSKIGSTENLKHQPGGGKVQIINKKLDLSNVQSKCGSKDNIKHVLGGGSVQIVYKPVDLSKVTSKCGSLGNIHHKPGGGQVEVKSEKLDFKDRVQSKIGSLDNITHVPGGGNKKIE
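Read-out: fluorescence polarization of Alexa 594-labeled tau (0.24 uM), 555 nm excitation, 632 nm emission. Mixtures held 15 uM unlabeled K18 P301L, compound and 20 uM heparin, pH 7 acetate buffer, incubated 6 hr at 37 C.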
Tau fibril ThT: inhibitors of human tau fibril formation, thioflavin T binding. 2.1% of 270,000 active. Potency, µM (top dose mostly 57.4 µM), without a hit: top-dose activity, negative = inhibition, hits mostly inhibitors. recombinant tau K18 P301L, heparin-induced fibrillization, ThT fluorescence. P10636; note: potency is the fitted concentration of half-maximal effect; nearly all actives have a fitted effect of over 55% in size
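ThT emission at 510 nm, taken 1 hr after adding 30 uM dye, quantifies aggregates formed when 20 uM heparin acts on human tau K18 P301L for 6 hr at 37 C.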
Sfp PPTase inh: blocks B. subtilis Sfp PPTase activity; Q9F4F7; Biochemical Sfp PPTase activity, qHTS; Potency, µM, inactives show largest response in the series, negative = inhibition, most hits filed as inhibitors; 3.5% of 310,000 active; AID 1490;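 note: the enzyme is Sfp with the accession as filed and its product quenches rhodamine fluorescence; potency is the fitted concentration of half-maximal effect; 0% = enzyme reaction without inhibitor and -100% = no enzyme wells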
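Compounds were incubated with enzyme (final 15 nM) for 15 min at room temperature before substrate addition started the reaction. Fluorescence at 525 nm excitation, 598 nm emission was recorded immediately and after 30 minutes.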
G9a inh: G9a (human) methyltransferase inhibition. Q96KQ7. G9a H3K9 monomethylation, AlphaScreen, 2 h. Potency, µM (series often up to 102 µM), without a hit: at the top dose activity, negative = inhibition, actives largely listed as inhibitors. 8.8% of 350,000 active. AID 504332; note: potency is the fitted concentration of half-maximal effect; nearly all actives have a fitted effect of over 75% in size
Target sequence (Q96KQ7 913-1193 limits assumed): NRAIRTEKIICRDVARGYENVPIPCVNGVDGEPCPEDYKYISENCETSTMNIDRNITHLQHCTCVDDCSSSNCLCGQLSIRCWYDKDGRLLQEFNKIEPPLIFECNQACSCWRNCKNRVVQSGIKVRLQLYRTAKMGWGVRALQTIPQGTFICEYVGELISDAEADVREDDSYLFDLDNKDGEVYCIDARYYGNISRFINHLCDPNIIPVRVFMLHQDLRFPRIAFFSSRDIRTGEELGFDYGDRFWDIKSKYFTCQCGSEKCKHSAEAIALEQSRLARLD
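Signal arises when biotinylated H3K9 peptide, once monomethylated, bridges streptavidin donor and antibody-captured acceptor beads. Enzyme at 20 nM was preincubated 15 min with test compounds; peptide 500 nM and SAM 20 uM then reacted for 2 h.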
Tau fluor counter: counter-screen for tau fibril formation inhibitors. tau K18 P301L (four-repeat tau fragment) Alexa594 fluorescence, heparin fibrillization. Potency, µM (titrated, usually from 57.7 µM), without a hit: at the highest dose activity change, negative = decrease. 0.93% of 280,000 active. AID 1463; note: potency is the fitted concentration of half-maximal effect; nearly all actives have a fitted effect of over 55% in size
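Human K18 P301L tau (15 uM unlabeled plus 0.24 uM Alexa 594-labeled, final) in 100 mM sodium acetate pH 7 was mixed with compound and 20 uM heparin and incubated 6 hr at 37 C.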
Coupling enz: counter-screen for Giardia aldolase inhibitors: coupling enzyme system; coupling enzyme system counterscreen, AmpLite Red fluorescence; activity change, negative = inhibition, % at 58.2 µM, hits read low; 0.67% of 290,000 active; AID 2472; in the data active = activity change below about -30%
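Fluorescence at 525 nm excitation and 598 nm emission measured inhibition of the coupled detection system without aldolase. Compounds (at 57.5 uM final) were preincubated 10 min at room temperature with coupling enzyme reagent before a 20 min substrate/AmpLite Red step.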
* = called active by the depositor; ? = inconclusive; . = no result shown; [ ] = dose if it differs, or a comment. Unless noted, calls come from the whole dose curve; as a rule, active = well fitted curve in the direction sought with a large enough effect; inconclusive = small, poorly fitted or top-dose-only effect, or another doubt; inactive = no such curve, though single readings can be large; an effect the other way counts as inactive or inconclusive. Unless noted, % is set by controls: 0 for no effect and ±100 for the full control effect.

SMILES	Tau FP inhib	Tau fibril ThT	Sfp PPTase inh	G9a inh	Tau fluor counter	Coupling enz
CCCCn1c(SCC(=O)Nc2cccc(OC)c2)nc2ccc(N3CCOCC3)cc2c1=O	9%	?	-24%	-3%[12.7 µM]	?	-32*
O=C(OCC(=O)N1CCCC1)c1ccccc1OCc1ccccc1	5%	-2%	13%	-35%	2%	-1
Nc1ccc(Nc2ccccc2N)cc1	?	16µM*	3%	?	14µM*[quencher]	-31*
COc1ccc2c(Cl)c(C(=O)N/N=C3\CCCC(=O)C3)sc2c1	0%	?	1%	-42%	-24%	0
O=C(NNC(=O)c1cccc2ccccc12)c1ccccc1O	.	.	4%	-5%	.	.
S=C(NN=C(C1CC1)C1CC1)Nc1ccccc1	4%	?	20µM*	5.6µM*	-21%	-1
CCOC(=O)Cc1csc(NC(=O)NC2(C(F)(F)F)Oc3ccc(Cl)cc3O2)n1 (centres undefined)	-5%	-16%	56µM*	25µM*	-10%	-2
CC(Sc1nnc(C2CC2)n1Cc1ccccc1)C(=O)N1CCNC1=O (centres undefined)	.	.	.	7%[12.7 µM]	.	.
O=C[C@@H]1CCCN1C(=O)[C@@H]1CCCN1C(=O)OCc1ccccc1	22µM*	18µM*	56µM*	8.9µM*	-24%	.
CCN(CC)c1ccc(/C=C2/C(=O)c3ccc(C(=O)O)cc3C2=O)cc1	?	3.2µM*	?	13µM*	-11%	2
O=C(N/N=C/c1cc(Cl)cc([N+](=O)[O-])c1O)c1cccc(S(=O)(=O)N2CCOCC2)c1	.	.	.	50µM*	.	.
COCCCn1c(=N)c(C(=O)NCC2CCCO2)cc2c(=O)n3cc(C)ccc3nc21 (centres undefined)	-1%	2%	.	0%[59 µM]	-7%	.
Nc1nc(C(=O)N2CCOCC2)nn1C(=O)c1ccc(Cl)cc1	?	?	5%	35µM*	7%	3
COc1ccc(CNC(=O)c2ccc(-c3nc(CSc4ccc(C)cc4)c(C)o3)cc2)cc1OC	-1%	9%	.	?	-4%	.
Fc1ccc(/C=N\Nc2cccc(F)c2)cc1	.	.	-3%	.	.	0
CO/N=C/c1ccc(N2CCCC2)c([N+](=O)[O-])c1	6%	?	6%	40µM*	-9%	-3
O=C(CCS(=O)(=O)c1ccc(Cl)cc1)NCCC1=CCCCC1	.	.	10%	21%	.	0
O=C(CCCSc1nc2ccccc2[nH]1)NCc1ccccc1Cl	-7%	-1%	12%	35µM*	-13%	-3
COc1cccc(CN2C(=O)N(c3ccc(C)cc3)C(=O)C2CC(=O)Nc2cc(OC)cc(OC)c2)c1 (centres undefined)	3%	5%	.	?	-29%	.
O=C(c1cccs1)N1N=C(c2ccc(O)cc2)CC1c1ccccc1 (centres undefined)	?	6%	18µM*	-6%[59 µM]	?	0
COc1cccc(Nc2nc3ccc(C)cc3nc2-n2nc(C)cc2C)c1	-19%	-17%	.	392%[59 µM]	?	.
O=C(Nc1ncnc2sc3c(c12)CCCC3)c1ccncc1	-5%	-1%	13%	45µM*	-1%	3
CC(C)=CCc1c(O)cc2occ(-c3ccc4c(c3)OCO4)c(=O)c2c1O	8.9µM*	-16%	6%	-32%[2.33 µM]	?	-2
CC(C)c1cc(-c2n[nH]c(=S)n2Cc2ccccc2)cs1	5%	?	-4%	?	?	6
CN(Cc1cn(-c2ccccc2)nc1-c1ccc2c(c1)OCO2)Cc1nccn1C	7%	-15%	79µM*	45µM*	-14%	-8
SMILES	Tau FP inhib	Tau fibril ThT	Sfp PPTase inh	G9a inh	Tau fluor counter	Coupling enz
O=C(Nc1ccccc1Cl)[C@H](CSCc1ccccc1)N1Cc2ccccc2C1=O	-2%	-14%	.	-22%[59 µM]	-29%	.
Cc1ccc(-c2nnn(CC(=O)N(c3ccccc3)C(C(=O)NC3CCCC3)c3ccncc3)n2)o1 (centres undefined)	.	.	12%	12%	.	6
CCCOc1ccc(N2C(=O)CC(N3CCN(c4ccc([N+](=O)[O-])cc4)CC3)C2=O)cc1 (centres undefined)	.	.	8%	.	.	0
O=C1CCc2cc(NS(=O)(=O)c3ccc([N+](=O)[O-])cc3)cc3c2N1CCC3	.	.	.	35µM*	.	.
COc1cc(OC)c(OC)cc1/C=N/NC(=S)NCCN1CCOCC1	2%	1%	-83%	-23%	-4%	0
CCN1C(=O)[C@H]2[C@@H](c3ccc(-c4ccc(C(C)=O)cc4)cc3)N[C@@](Cc3ccccc3)(C(=O)OC)[C@H]2C1=O	.	.	.	-27%[2.33 µM]	.	.
Cc1cc(N2C(=O)C(O)=C(C(=O)c3cc4ccccc4o3)C2c2ccc(Br)cc2)no1 (centres undefined)	.	.	-4%	1.6µM*	.	.
COc1cc(Cl)ccc1NC(=O)COc1ccccc1C(=O)NN	-3%	0%	7%	1%	2%	-2
O=[N+]([O-])c1cc(C(F)(F)F)cc([N+](=O)[O-])c1NCCNC(=S)Nc1ccc(Cl)c(Cl)c1	?	?	-5%	.	5.6µM*[quencher]	-6
Cc1ccccc1-c1nc(NC2CCNCC2)c2ccccc2n1	-3%	-9%	5%	.	-14%	1
Fc1cccc(CN2CCCCCCC2)c1	3%	-5%	-17%	13µM*	12%	-7
Oc1cccc(C=Nc2cccc3ccccc23)c1O	.	.	13µM*	.	.	-14
O=C(O)c1ccc(N=NN2CCCCC2)cc1	-3%	0%	3%	35µM*	-2%	18
CCNC(=S)NNC(=O)C(c1ccccc1)c1ccccc1	-1%	3%	0%	0%	-2%	1
Cc1nc2sc(C(=O)Nc3ccccc3)c(N)c2c(C)c1[N+](=O)[O-]	-1%	?	1%	-44%	-14%	4
CCS(=O)(=O)n1nc(-c2ccccc2)nc1NCc1ccco1	-3%	0%	13%	25µM*	-5%	3
Fc1ccc(-c2n[nH]c(=S)n2CC2CCCO2)cc1 (centres undefined)	2%	-1%	-26%	2.8µM*	-2%	2
CC1CCN(S(=O)(=O)c2ccc(C(=O)Nc3ccccc3-c3nc4ccccc4[nH]3)cc2)CC1	28µM*	18%	5%	30%[59 µM]	?	-1
COc1ccccc1N1CCN(C(=O)CSc2nc3ccccc3[nH]2)CC1	13%	-6%	10%	7.9µM*	-6%	3
CCN(Cc1ccncc1)C(=O)c1cc(COc2c(C)cccc2C)on1	.	.	7%	-7%	.	-1
O=C1OC(Nc2nc3ccccc3s2)c2ccccc21 (centres undefined)	-10%	1%	5%	50µM*	-1%	0
O=C(NCCO)C(=O)Nc1c2c(nn1-c1ccc(F)cc1)CSC2	-2%	-4%	.	?	-1%	.
C=CCOc1ccccc1CNc1ccc2[nH]c(=O)[nH]c2c1	11%	?	-6%	28µM*	-16%	0
